Compound activity deposited in PubChem by several laboratories.
Mcl1-Noxa inh = Mcl-1/Noxa interaction inhibition; Q07820; TR-FRET Mcl-1/Noxa peptide binding, 2 h; inhibition, % at 21.7 µM; 220,000 tested, 1.5% active;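 active means compounds that cut the protein-peptide binding signal by more than 50% relative to plate controls in a single-dose test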;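 further: His-tagged Mcl-1 with rhodamine Noxa BH3 peptide and terbium anti-His antibody; 0% = Mcl-1 plus Noxa peptide wells and 100% = peptide-only wells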
Target sequence (Q07820 whole entry, looked up): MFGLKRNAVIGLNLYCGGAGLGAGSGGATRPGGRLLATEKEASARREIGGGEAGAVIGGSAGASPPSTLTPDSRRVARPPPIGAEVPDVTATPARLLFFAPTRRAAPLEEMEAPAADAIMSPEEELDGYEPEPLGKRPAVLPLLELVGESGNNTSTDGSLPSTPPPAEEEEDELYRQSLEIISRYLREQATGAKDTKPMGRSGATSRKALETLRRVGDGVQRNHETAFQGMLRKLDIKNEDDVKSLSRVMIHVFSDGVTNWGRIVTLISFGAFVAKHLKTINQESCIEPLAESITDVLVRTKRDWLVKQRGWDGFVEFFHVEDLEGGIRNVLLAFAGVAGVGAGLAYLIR
Mcl-1 Bim block = human Bim-Mcl-1 interaction inhibition; 190,000 tested, 0.1% active; Bead-based flow cytometry, Bim peptide-Mcl-1 binding; AID 1009; inhibition, % at 10 µM; in the data active means inhibition above about 40%;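 further: 0% = no compound tracer wells and 100% = peptide blocker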
14-3-3 Bad inh = disrupts binding of bovine 14-3-3 zeta to phospho-Bad peptide; AID 781; TR-FRET 14-3-3zeta/Dy647-pBad peptide displacement, 1 h; inhibition, % at 21.7 µM; P63103; 220,000 tested, 0.71% active;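 active means inhibition above about 70%, limit read from the data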;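 further: 0% = full 14-3-3 plus peptide FRET controls and 100% = background without 14-3-3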
Target sequence (P63103 whole entry, looked up): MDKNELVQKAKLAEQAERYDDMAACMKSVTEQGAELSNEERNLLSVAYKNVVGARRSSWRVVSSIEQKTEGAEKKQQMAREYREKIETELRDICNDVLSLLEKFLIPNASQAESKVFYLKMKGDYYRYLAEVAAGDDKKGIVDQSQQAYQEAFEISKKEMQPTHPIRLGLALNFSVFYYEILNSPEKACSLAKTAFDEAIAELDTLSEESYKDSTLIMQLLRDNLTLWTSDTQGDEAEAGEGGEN
MCL1 BIM primary = inhibitors of human MCL1 binding to BIM-BH3 peptide. 320,000 tested, 0.68% active. inhibition, % at 10.9 µM. Q07820. AID 2057. GST-MCL1 / FITC-Bim-BH3 fluorescence polarization;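 active means inhibition above the mean inhibition of all tested compounds plus 3 SD, set per campaign, cut at about 40% in these data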;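 further: 0% = DMSO wells and 100% = unlabeled Bim-BH3 peptide control; higher means more loss of mP so more displacement of Bim peptide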
eIF4E-4G inh = inhibitors of eIF4E and eIF4G interaction in translation initiation; TR-FRET eIF4E-eIF4GI(517-606) binding, 2 h; inhibition, % at 21.7 µM; 220,000 tested, 0.37% active;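 active means inhibition above about 30%, limit read from the data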;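 further: 0% = full FRET control wells and 100% = background wells lacking eIF4GI fragment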
Mcl1 Bid PPI = Mcl-1/Bid interaction inhibition; 220,000 tested, 0.97% active; TR-FRET Mcl-1/Bid-Dy647 peptide binding, 1536-well; inhibition, % at 21.7 µM; Q07820;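 active means compounds that cut the binding signal by more than half at the single screening dose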;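 further: His-tagged Mcl-1 with europium anti-His antibody binding Bid BH3 peptide; 0% = Mcl-1 plus peptide wells and 100% = peptide-only wells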
An asterisk follows results filed as active; [ ] = remark or other dose. Shown are actives, neighbours in structure and some others; about 2.6% of the full set was active somewhere.

COc1ccccc1/C=C/C=N/NC(=O)c1ccccn1 was read as Mcl1-Noxa inh 11, Mcl-1 Bim block -5, 14-3-3 Bad inh -9, MCL1 BIM primary 3, eIF4E-4G inh -2 and Mcl1 Bid PPI -7.
COc1ccc(Cc2nc(-c3ccc(Cl)cc3)no2)cc1 was read as Mcl-1 Bim block -4, 14-3-3 Bad inh -6, MCL1 BIM primary 3, eIF4E-4G inh 1 and Mcl1 Bid PPI 2.
`CC1(OC(=O)CCc2ccccc2)C(=O)C=C2C=C(C3CC3)OC=C2C1=O` (configuration not stated) gave MCL1 BIM primary 45*.
For O=C1C(C=Nc2ccccc2O)=C(O)c2ccccc21 the results were Mcl1-Noxa inh -5, Mcl-1 Bim block -3, 14-3-3 Bad inh -5, MCL1 BIM primary 6, eIF4E-4G inh 2 and Mcl1 Bid PPI -33.
CCSc1ncc(/C=N/Nc2ccc([N+](=O)[O-])cc2)n1C was read as Mcl1-Noxa inh 80*, Mcl-1 Bim block -3, 14-3-3 Bad inh 23, MCL1 BIM primary -65, eIF4E-4G inh 3 and Mcl1 Bid PPI 41.
`O=C1C=CC(=O)C(C2=C3C(=O)N(CCc4ccccc4)CC(=O)N3CCC2)=C1` gave Mcl1-Noxa inh 84*, Mcl-1 Bim block -7, 14-3-3 Bad inh 1, MCL1 BIM primary 20, eIF4E-4G inh -1 and Mcl1 Bid PPI -49.
`CCC1(c2ccccc2)NC(=O)N(CC(=O)NCc2ccc(C)cc2)C1=O` (configuration not stated) gave MCL1 BIM primary -9.
Screening Nc1cc(-c2nn[nH]n2)ccc1F returned Mcl1-Noxa inh 34, Mcl-1 Bim block -1, 14-3-3 Bad inh 72*, MCL1 BIM primary 24, eIF4E-4G inh 4 and Mcl1 Bid PPI -29.
CCOc1cc(/C=C2\SC(=S)N(C(C(=O)O)c3ccccc3)C2=O)ccc1O (configuration not stated) was read as Mcl1-Noxa inh 51*, 14-3-3 Bad inh 18, MCL1 BIM primary -22, eIF4E-4G inh 6 and Mcl1 Bid PPI 51*.
Screening CC(=O)c1ccc(NC(=O)CN(C)CC(=O)Nc2cccc(F)c2)cc1 returned Mcl1-Noxa inh 7, Mcl-1 Bim block 0, 14-3-3 Bad inh 90*, MCL1 BIM primary 3, eIF4E-4G inh 1 and Mcl1 Bid PPI -16.
`Cc1cc(NC(=O)CN2CCCCCCC2)no1` gave Mcl1-Noxa inh 21, Mcl-1 Bim block -4, 14-3-3 Bad inh 40, MCL1 BIM primary -8, eIF4E-4G inh -4 and Mcl1 Bid PPI 64*.
`COc1ccc(-c2n[nH]c(=S)n2-c2cc(OC)ccc2OC)cc1` gave Mcl1-Noxa inh -2, 14-3-3 Bad inh -4, MCL1 BIM primary -7, eIF4E-4G inh -8 and Mcl1 Bid PPI -53.
For CCn1cc(C(=O)O)c(=O)c2cc(F)c(N/N=C/c3ccccc3[N+](=O)[O-])cc21 the results were Mcl1-Noxa inh 55*, Mcl-1 Bim block 8, 14-3-3 Bad inh 19, MCL1 BIM primary -2, eIF4E-4G inh 4 and Mcl1 Bid PPI 62*.
`COc1ccccc1NS(=O)(=O)c1cccc(NC(=O)C2CC2)c1` gave MCL1 BIM primary -5.
CC1(C)CC(NC(=O)COc2ccc([N+](=O)[O-])cc2)CC(C)(C)N1 was read as Mcl1-Noxa inh 22, Mcl-1 Bim block 68*, 14-3-3 Bad inh -3, MCL1 BIM primary 6, eIF4E-4G inh -1 and Mcl1 Bid PPI -12.
Screening O=c1cc(/N=C/c2coc3c(ccc4ccccc43)c2=O)[nH]c(=S)[nH]1 returned Mcl1-Noxa inh 74*, Mcl-1 Bim block -14, 14-3-3 Bad inh -7, MCL1 BIM primary 22, eIF4E-4G inh 4 and Mcl1 Bid PPI -85.
For CCOc1ccc(C(=O)NC(=S)Nc2ccc(N3CCC(C)CC3)cc2)cc1[N+](=O)[O-] the results were Mcl1-Noxa inh 45, Mcl-1 Bim block -3, 14-3-3 Bad inh -3, eIF4E-4G inh 4 and Mcl1 Bid PPI 54*.
`COCCn1c(N)c(N(Cc2ccccc2)C(=O)COc2ccccc2F)c(=O)[nH]c1=O` gave MCL1 BIM primary -8.
`CN1CCc2c(sc3c2C(=O)NC(c2cccc(OC(=O)c4cccs4)c2)N3)C1` (configuration not stated) gave Mcl1-Noxa inh 58*, Mcl-1 Bim block -1, 14-3-3 Bad inh 11, MCL1 BIM primary -70, eIF4E-4G inh 0 and Mcl1 Bid PPI -6.
For CCc1ccc(NC(=S)N(CCN2CCOCC2)Cc2ccccc2F)cc1 the results were Mcl1-Noxa inh -13, Mcl-1 Bim block -2, 14-3-3 Bad inh -5, MCL1 BIM primary 12, eIF4E-4G inh 0 and Mcl1 Bid PPI -37.
For O=C(Nc1nc2n(n1)C(c1ccccc1)C=C(c1ccccc1)N2)c1ccco1 (configuration not stated) the results were Mcl1-Noxa inh 12, Mcl-1 Bim block -5, 14-3-3 Bad inh 8, MCL1 BIM primary 40*, eIF4E-4G inh -2 and Mcl1 Bid PPI -49.
For CN(C(=O)CN1C(=O)C2C3CC(C(Br)C3Br)C2C1=O)C1CCCCC1 (configuration not stated) the results were MCL1 BIM primary 0.
`CCCCC(=O)N(c1ccc(C)c(C)c1)C1C=CS(=O)(=O)C1` (configuration not stated) gave Mcl1-Noxa inh -18, Mcl-1 Bim block 1, 14-3-3 Bad inh 93*, MCL1 BIM primary -3, eIF4E-4G inh 8 and Mcl1 Bid PPI -5.
For CCOc1ccc2nc(C)cc(Nc3ccc4c(c3)OCCO4)c2c1 the results were Mcl1-Noxa inh 15, Mcl-1 Bim block 3, 14-3-3 Bad inh -7, MCL1 BIM primary -4, eIF4E-4G inh -6 and Mcl1 Bid PPI -22.
For O=C(NCC1CCCO1)c1ccc(NC(=O)c2cccc([N+](=O)[O-])c2)cc1 (configuration not stated) the results were MCL1 BIM primary 6.
For O=[N+]([O-])c1ccc(-c2c[nH]c(=S)[nH]2)cc1 the results were Mcl1-Noxa inh 95*, 14-3-3 Bad inh -3, MCL1 BIM primary 12, eIF4E-4G inh 6 and Mcl1 Bid PPI -36.
For CC1(C)CC(NS(=O)(=O)c2ccc(F)cc2)CC(C)(C)N1 the results were MCL1 BIM primary -3.
For CC1=C([N+](=O)[O-])C(c2ccc(Cl)cc2)NC(=O)N1 (configuration not stated) the results were MCL1 BIM primary 15.
Oc1ccc2ccccc2c1C1Nc2cccc3cccc(c23)N1 was read as Mcl1-Noxa inh 51*, Mcl-1 Bim block 1, 14-3-3 Bad inh -8, MCL1 BIM primary 13, eIF4E-4G inh -1 and Mcl1 Bid PPI 20.
Screening Cc1cc(C)cc(S(=O)(=O)c2cn(C)c3cc(N4CCN(C)CC4)c(F)cc3c2=O)c1 returned MCL1 BIM primary -3.
For CC(OC(=O)CNC(=O)c1ccc2ccccc2c1)C(=O)N(C)C1CCCCC1 (configuration not stated) the results were MCL1 BIM primary -3.
